In test [1] the test system is Human papillomavirus type 1a protein E7 (residues 44-93). The test can be described thus: HPV1a E7 fragment binders on microarrays, primary screen, biochemical, small-molecule microarray, residues 44-93, 635 nm fluorescence (AID 1108).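 Also: E7 fragment applied at 1 µg/mL in TBST for 1 h at 4 C; score combines spot fluorescence with its signal to noise ratio.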 To be noted: small-molecule microarray binding, fluorescence 635 nm; higher = more signal.
Test [2] in a line: modulators of HCV replicon luciferase signal, primary screen, HCV replication inhibitor project, Huh7 cells, luciferase reporter (AID 1109).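 Also: huh7 hepatoma cells harbouring a luciferase neomycin HCV replicon reporter; luciferase luminescence as measure of HCV replicon replication; test concentration not given here.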 As to conditions: 48 h, higher = more signal.
The target in test [3] is Left-right determination factor 2 (Homo sapiens) (UniProt O00292). The test can be described thus: LEFTY2 binders on small-molecule microarrays, primary screen, biochemical, small-molecule microarray, 635 nm fluorescence scan (AID 1110). To be noted: LEFTY2 binding, higher = more signal.
Sequence of Left-right determination factor 2 (Homo sapiens) (O00292 whole entry, looked up): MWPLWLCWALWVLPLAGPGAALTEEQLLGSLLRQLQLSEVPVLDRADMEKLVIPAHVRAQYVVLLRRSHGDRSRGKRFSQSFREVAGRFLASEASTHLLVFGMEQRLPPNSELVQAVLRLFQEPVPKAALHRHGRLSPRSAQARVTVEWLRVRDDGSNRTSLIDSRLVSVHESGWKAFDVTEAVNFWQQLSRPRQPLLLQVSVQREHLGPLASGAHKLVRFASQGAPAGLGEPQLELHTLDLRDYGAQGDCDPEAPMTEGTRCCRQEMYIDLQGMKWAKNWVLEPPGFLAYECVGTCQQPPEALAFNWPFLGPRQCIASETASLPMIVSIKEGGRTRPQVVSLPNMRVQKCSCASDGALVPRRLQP
For test [4], the target named is Calmodulin-1 (Homo sapiens) (UniProt P0DP23). The test is described as follows: CALM1 binders on microarrays, EGTA buffer, profiling panel, biochemical, small-molecule microarray, Cy5-labelled CALM1 (AID 1111).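 Also: labelled calmodulin applied in Tris saline Tween buffer holding calcium plus EGTA and DTT.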 To be noted: Cy5-CALM1 binding fluorescence, higher = more signal.
The target is the same in test [5]. The test is described as follows: calcium-bound CALM1 binders on microarrays, profiling panel, artefact control for SMM control-protein annotation, biochemical, small-molecule microarray, Cy5-labelled CALM1, plus calcium (AID 1112).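 Also: score merges spot fluorescence with signal to noise from triplicate slides.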 To be noted: Cy5-CALM1 binding fluorescence, higher = more signal.
Test [6] in a line: small-molecule microarray binders of probe aWnt5a, primary screen, biochemical, biotinylated probe, 635/667 nm fluorescence (AID 1113).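 Also: score merges 667 nm fluorescence intensity with signal-to-noise per printed feature.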 To be noted: higher = more signal.
Test [7] in a line: small-molecule microarray binders of probe aShh, primary screen, biochemical, biotinylated probe, 635/667 nm fluorescence (AID 1114).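 Also: probe is biotin-labelled aShh protein from a stem cell growth factor screen; measures binding of labelled protein to compounds printed on the slide; score merges feature fluorescence at 667 nm with signal-to-noise.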 To be noted: higher = more signal.
Test [8] in a line: small-molecule microarray binders of probe aNog, primary screen, biochemical, biotinylated probe, 635/667 nm fluorescence (AID 1115).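 Also: probe is biotinylated aNog protein used at 0.15 µg/mL for 1 h at 4 C; z-score combines 667 nm fluorescence of each spot with its signal to noise.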 As to conditions: higher = more signal.
The target in test [9] is Torsin-1A-interacting protein 1 (Homo sapiens) (UniProt Q5JTV8). The test can be described thus: LAP1 binders from COS7 cell lysate, primary screen, small-molecule microarray, 635/667 nm fluorescence (AID 1116). To be noted: COS7-hLAP1 lysate binding, 635 nm fluorescence, higher = more signal.
Sequence of Torsin-1A-interacting protein 1 (Homo sapiens) (Q5JTV8 whole entry, looked up): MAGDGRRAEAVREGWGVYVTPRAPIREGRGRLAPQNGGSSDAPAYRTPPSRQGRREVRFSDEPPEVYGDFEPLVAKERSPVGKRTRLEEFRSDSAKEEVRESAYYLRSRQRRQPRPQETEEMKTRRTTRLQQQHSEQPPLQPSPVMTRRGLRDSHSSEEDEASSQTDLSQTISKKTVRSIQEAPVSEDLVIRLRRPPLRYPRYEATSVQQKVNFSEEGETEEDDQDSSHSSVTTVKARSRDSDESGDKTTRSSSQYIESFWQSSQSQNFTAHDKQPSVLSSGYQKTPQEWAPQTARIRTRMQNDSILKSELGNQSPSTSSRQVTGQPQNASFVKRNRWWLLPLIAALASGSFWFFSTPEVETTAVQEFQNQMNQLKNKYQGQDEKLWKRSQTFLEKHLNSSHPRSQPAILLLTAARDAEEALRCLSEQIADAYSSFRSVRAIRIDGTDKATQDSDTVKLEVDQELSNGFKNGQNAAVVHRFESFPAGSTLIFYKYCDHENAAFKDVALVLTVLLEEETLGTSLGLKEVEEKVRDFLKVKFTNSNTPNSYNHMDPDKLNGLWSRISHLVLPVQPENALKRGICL
In test [10] the target is Alpha-bungarotoxin (Bungarus multicinctus) (UniProt P60615). The test can be described thus: alpha-bungarotoxin binders on microarray, profiling panel, artefact control for SMM control protein annotation, biochemical, small-molecule microarray, Alexa647 label, 635/667 nm fluorescence (AID 1117). As to conditions: alpha-BTX-A647 binding fluorescence, higher = more signal.
Sequence of Alpha-bungarotoxin (Bungarus multicinctus) (P60615 whole entry, looked up): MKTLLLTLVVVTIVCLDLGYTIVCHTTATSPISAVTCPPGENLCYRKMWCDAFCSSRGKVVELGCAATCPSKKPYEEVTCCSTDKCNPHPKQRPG

These results are taken from PubChem BioAssay.

For the molecule `O=C1O[C@@H](c2ccccc2)[C@@H](c2ccccc2)N2[C@@H](c3ccc(OCCO)cc3)[C@]3(C(=O)Nc4ccccc43)[C@@H](C(=O)O)[C@H]12`, the composite z-score is 0.908 in test [1]; -0.318 in test [3]; -0.0663 in test [4]; 0.883 in [5]; 0.779 in test [6]; 0.297 in test [7]. Also, the composite z-score in test [8] was 2.26; in test [9], -0.308; in test [10], 0.323. Moreover, the z-score in test [2] is -1.47.
In the case of `COC(=O)[C@@]1(Cc2ccc(F)cc2)[C@H]2c3cc(C(=O)N4CCCC4)n(CCc4ccc(O)c(O)c4)c3C[C@H]2CN1C(=O)c1ccccc1`, the composite z-score was -0.369 in test [1]; -0.772 in [3]; 0.765 in test [4]; 0.694 in test [5]; 0.752 in test [6]; 2.04 in test [7]. Besides, the composite z-score is 2.27 in [8], 0.661 in [9] and -0.125 in test [10]. This molecule had a z-score in test [2] of -1.79.
For the molecule `CCCCN1CC=CC23O[C@@H]4/C=C\CCC(C)OC(=O)C4[C@H]2C(=O)N(C(CO)C(C)C)[C@@H]3C1=O` (stereo not given in full), the composite z-score is -0.164 in test [1]; -0.406 in [3]; -0.708 in test [4]; -0.926 in test [5]; -0.0403 in test [6]; 0.186 in test [7]. Besides, the composite z-score is -0.278 in [8], 1.36 in [9] and -0.312 in [10]. The molecule further yielded a z-score in test [2] of -0.768.
For `O=C1NC(=O)C2C1C=CC(C(O)c1ccco1)N2Nc1ccccn1` (stereo not given), the composite z-score was -0.45 in [1]; -0.111 in test [3]; -0.334 in test [4]; -0.0734 in test [5]; -0.2 in test [6]; 0.111 in [7]. The composite z-score was -0.295 in [8], 0.38 in test [9] and 0.0104 in test [10]. For the same molecule, the z-score in test [2] worked out at 0.314.
Regarding `C=CCC(OC(C)=O)[C@@H]1[C@@H](N(Cc2cc3ccccc3o2)C(=O)c2ccc(C)cc2)c2cc(OCCCO)ccc2N1C(=O)Cc1ccc(OC)cc1` (stereo not given in full), the composite z-score in test [1] is -0.098; in [3], -0.0667; in test [4] it was -0.254; in test [5], -0.583; in [6] it was 0.0317; in [7], 0.136. For the same molecule, the composite z-score in test [8] is -0.318; in test [9], -0.0471; in test [10], 0.203. In test [2], this molecule gave a z-score of -0.169.
Consider `CN1C(=O)C2C=CC(C(O)c3cccc4ccccc34)N(N3CCCCC3)C2C1=O` (stereo not given), for which the composite z-score in test [1] is 0.817; in test [3] it was 0.349; in [4], 2.23; in test [5], 1.02; in test [6], -0.027; in [7] it was -0.0055. The composite z-score in test [8] stood at 1.04; in [9], 2.45; in test [10], 1.67. This molecule also came in with a z-score in test [2] of -0.474.
For `COc1ccc([Si](C)(C)[C@@H]2[C@@H](CCO)O[C@]3(C(=O)N(Cc4ccc(N5CCCCC5=O)cc4)c4ccccc43)[C@H]2C)cc1`, the composite z-score is -0.0334 in test [1]; 0.216 in test [3]; 0.121 in [4]; 0.188 in [5]; -0.0758 in test [6]; 0.191 in [7]. The composite z-score turned out to be 0.0989 in test [8], 0.467 in [9] and 0.0967 in test [10]. Moreover, in test [2], the z-score is -5.11.
On to `CC1=C([C@H](O)CCc2ccccc2)[C@H](CO)[C@@H]2C(=O)N(C)C(=O)[C@@H]2C1`, for which the composite z-score in test [1] is 0.305; in test [3], 0.392; in test [4], 0.489; in [5], -0.905; in test [6] it was -0.197; in test [7], -0.262. Moreover, the figures for the composite z-score in [8], in [9] and in test [10] were -0.416, 0.185 and 0.224, respectively. Moreover, the z-score in test [2] was -0.581.
With `C=C(/C(=C/C[C@H](OC(C)=O)c1ccccc1OCCO)c1cc(C(=O)OC)ccc1OC)C(C)C`, the composite z-score in [1] is 0.83; in test [3], 0.0218; in test [4] it was -0.227; in [5], -0.578; in test [6], -0.096; in test [7], 0.0469. Also, the composite z-score in [8] was -0.0244; in test [9] it was 0.612; in test [10] it was -0.0802. The molecule also showed a z-score in [2] of -1.74.
Take `COc1cc2c(cc1OC)CN(C(=O)[C@@H]1[C@H]3C(=O)O[C@H](c4ccccc4)[C@H](c4ccccc4)N3[C@H](c3ccc(OCCO)cc3)[C@@]13C(=O)Nc1ccc(C#CC4(O)CCCCCC4)cc13)CC2`: the composite z-score in test [1] was 1.34; in test [3], 0.866; in [4], 1.52; in [5], -0.225; in test [6], 0.0596; in [7], 0.0985. In addition, the composite z-score in test [8] is -0.111; in test [9] it was 1.37; in test [10], 1.69. Besides, in test [2], the z-score is -1.34.
On to `O=C1C2C=CC(C(O)c3ccc(F)cc3)N(n3cnnc3)C2C(=O)N1Cc1ccccc1` (stereo not given), for which the composite z-score in [1] was -0.305; in [3], -0.856; in test [4], -0.171; in [5] it was 0.451; in test [6] it was -0.0781; in [7], -0.203. Moreover, the composite z-score in [8] was 0.146; in test [9], 0.419; in test [10] it was -0.39. In [2], this molecule showed a z-score of -0.574.
`COc1ccc([Si](C)(C)[C@H]2[C@H](CC(=O)N(CCO)Cc3ccccc3)O[C@@]3(C(=O)N(Cc4cccc(N5CCOC5=O)c4)c4ccccc43)[C@@H]2C)cc1`: the composite z-score in [1] was 0.671; in test [3], 0.498; in test [4], 0.107; in test [5] it was -0.48; in test [6], -0.154; in test [7], -0.147. Moreover, the results for the composite z-score in test [8], in [9] and in [10] were -0.318, 0.0843 and 0.429, respectively. The same molecule displayed a z-score in test [2] of -4.06.
Take `O=C1OCC=C[C@H]2OC34C=CCN(Cn5nnc6ccccc65)C(=O)[C@H]3N(CCCO)C(=O)[C@@H]4[C@@H]12` (stereo not given in full): the composite z-score in test [1] is -0.408; in test [3], -0.573; in [4] it was -0.0941; in test [5], 0.449; in [6], -0.26; in test [7], 0.381. Moreover, the composite z-score in test [8] is 0.0517; in test [9], 0.529; in [10] it was -1.11. The molecule also gave a z-score in [2] of 0.424.
